From PubChem BioAssay
Shown are actives, neighbours in structure and some others; about 8.3% of the full set was active somewhere.
HCV inhibitor = qHTS Assay for Inhibitors of Hepatitis C Virus (HCV). Huh7.5.1 HCVcc-Cre infection, luciferase reporter, 44 h. Potency, µM (doses to about 41.8 µM), hits mostly inhibitors. 3.4% of 340,000 active
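After 44 h co-culture of compound, cells and HCVcc-Cre (~0.5 moi), substrate is added for 15 min at room temperature and luciferase measured over 15 sec. Cells were seeded at 1,000/well and pre-cultured 4 h.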
FBPA Giardia inh = qHTS Assay for Inhibitors of Fructose-1,6-bisphosphate Aldolase from Giardia Lamblia | A8B2U2 | purified Giardia FBPA | Potency, µM (highest dose often 59.6 µM), actives largely listed as inhibitors | 0.71% of 290,000 active | AID 2451, 2010; further: nearly all actives have a fitted effect of over 55% in size
Target sequence (A8B2U2 whole entry, looked up): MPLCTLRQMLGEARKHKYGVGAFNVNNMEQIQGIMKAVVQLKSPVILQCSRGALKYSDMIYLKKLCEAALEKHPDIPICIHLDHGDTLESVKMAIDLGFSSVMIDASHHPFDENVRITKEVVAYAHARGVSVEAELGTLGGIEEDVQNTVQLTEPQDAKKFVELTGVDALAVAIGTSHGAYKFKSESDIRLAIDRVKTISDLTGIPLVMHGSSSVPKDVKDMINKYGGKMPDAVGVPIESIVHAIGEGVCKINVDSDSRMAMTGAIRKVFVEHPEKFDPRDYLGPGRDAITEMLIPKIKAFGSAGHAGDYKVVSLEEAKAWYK
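40 nM FBPA preincubated 10 min at RT with compound (up to 57.5 uM final), then substrate plus GAPDH/TPI/NAD/arsenate coupling and diaphorase/resazurin added. Fluorescence read after 20 min at RT, 525/598 nm.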
LASV entry inh = qHTS for Inhibitors of binding or entry into cells for Lassa Virus. Potency, µM (series often up to 37.9 µM), actives largely listed as inhibitors. 1.2% of 300,000 active. Lassa virus pseudotype entry inhibition, cell reporter; calls by dose curve; tested in HEK293 cells; further: nearly all actives have a fitted effect of over 50% in size
HCMV inh = qHTS Assay for inhibitors of the human cytomegalovirus (HCMV). HFF cells, HCMV-luciferase reporter, 72 h; hits give low values. 4.5% of 410,000 active. AID 1259415, 2018. activity change, negative = inhibition, % at 57.5 µM; in the data active means activity change below about -60%; inconclusive means no clear call, values can overlap the other calls; inactive means above about -39%
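Cell-based, HFFs, 1000 cells/well, 16 h 37C; cpds in DMSO + HCMV-luc, MOI 1 PFU/cell; 72 h 37C; OneGlo luminescence after 5 min RT; norm. to buffer vs Salinomycin 10uM.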
Marburg entry inh = qHTS for inhibitors of binding or entry into cells for Marburg Virus; Potency, µM (top dose mostly 37.8 µM), usual class: inhibitors; AID 540276, 2011; 1.8% of 300,000 active; Marburg virus pseudotyped entry inhibition, cell reporter; calls by dose curve; tested in HEK293 cells
FMDV antiviral = High Throughput Screening for Foot and Mouth Disease Virus Antivirals; AID 1159524, 2015; Potency, µM (doses to about 57.9 µM), usual class: inhibitors; 1.2% of 410,000 active; FMDV antiviral cell-based qHTS; calls by dose curve; tested in HEK293T cells; further: read-out not given here; nearly all actives have a fitted effect of over 45% in size
Hits are given with their value; – = inactive; ? = inconclusive; · = no result given; [ ] = another dose, or the depositor's remark. Unless noted, the call rests on the fitted dose curve; in most records, active means well fitted curve in the direction sought with a large enough effect; inconclusive means small, poorly fitted or top-dose-only effect, or another doubt; inactive means no such curve, though single readings can be large; an effect the other way counts as inactive or inconclusive.

SMILES | HCV inhibitor | FBPA Giardia inh | LASV entry inh | HCMV inh | Marburg entry inh | FMDV antiviral
C[C@H](CO)N1C[C@H](C)[C@@H](CN(C)C(=O)Nc2ccnc(N3CCOCC3)c2)OCc2cn(nn2)CCCC1=O | · | · | · | – | · | ·
O=C(CCN1C(=O)/C(=C/c2ccccc2F)SC1=S)NCCc1ccc(O)cc1 | ? | · | · | -93 | · | –
COc1ccc(OC)c(CN2CCN(C(=O)c3cc(S(=O)(=O)Nc4ccccc4OC)ccc3C)CC2)c1 | 14.1µM | · | ? | – | ? | –
CCC1CN(C(=O)N2CCC(C(=O)NCCc3cc(OC)ccc3OC)CC2)c2ccccc2O1 (centres undefined) | · | · | ? | – | · | ?
CCOC(=O)c1c(NC(=O)C(C)Sc2cn(CCNC(=O)c3ccc(OC)cc3)c3ccccc23)sc2c1CCC2 (centres undefined) | · | · | – | – | ? | –
C=CCn1c(SCC(=O)Nc2ccc(C(=O)O)cc2)nc2sc(C)c(C)c2c1=O | – | · | · | – | · | –
COc1ccc(Nc2ncnc3sc(-c4ccccc4)cc23)cc1 | 10µM | – | – | – | – | –
CC1(C)CC(=O)C2=C(C1)NC1=C(C(=O)c3ccccc31)C2c1ccc(O)cc1 (centres undefined) | – | – | – | – | ? | ?
CCOC(=O)c1c(CSc2ccccc2)n(C)c2cc(Br)c(OC)c(O)c12 | ? | – | · | – | · | ?
CC1(COc2ccc(CC3SC(=O)NC3=O)cc2)CCCCC1 (centres undefined) | · | – | · | · | · | –[6.7 µM]
O=C(CSc1ccc2nnc(-c3ccc(F)cc3)n2n1)N1CCCc2ccccc21 | ? | – | ? | -77 | ? | –
CC1CCN(c2nc(-c3ccncc3)nc3ccccc23)CC1 | 7.1µM | – | – | – | ? | ?
Cc1cc(Cl)c(S(=O)(=O)N2CCN(c3ccccn3)CC2)cc1OCC(=O)NC1CCCCC1 | 10µM | – | · | -76.9 | · | 22.4µM
COc1ccc(Cn2c(=O)c3ccccc3n3c(-c4ccc(C)cc4)nnc23)cc1 | · | · | – | – | ? | –
COC1=C[C@H]2C3=C([C@H]2C1=O)[C@H](NC(C)=O)CCc1cc(OC)c(OC)c(OC)c13 | · | – | · | · | · | ·
Cc1cc(C)n2nc(CC#N)c(C#N)c2n1 | – | – | – | – | – | –
COc1ccc(-n2c(=O)c3c4c(sc3n(C)c2=O)CN(C(C)=O)CC4)cc1 | · | · | · | – | – | –
CN1CCN(S(=O)(=O)c2ccc(NC(=O)c3csc4ccccc34)cc2)CC1 | 10µM | – | – | – | – | –
Cc1cccc(C)c1Nc1c(-c2ccccc2F)nc2ccccn12 | · | · | · | – | · | ·
Cc1cnc(CNc2ccnc(-c3ccccc3C(F)(F)F)n2)cn1 | · | – | · | · | · | –
CC(=O)Oc1ccc(C(=O)Nc2cccc(-c3nnc(-c4ccco4)o3)c2)cc1 | ? | – | ? | – | 11µM | –
O=C(NC1CCCCC1)C(c1cccs1)N(C(=O)c1ccco1)c1ccc2c(c1)OCCO2 (centres undefined) | ? | – | ? | -61 | ? | –
COc1ccc2c(c1)O[C@@H](c1ccc3c(c1)OCO3)[C@H](OC(=O)NCc1ccc3c(c1)OCO3)C2=O | · | – | · | · | · | ·
CCOc1ccccc1N(C(=O)CNC(=O)c1ccco1)C(C(=O)NC1CCCC1)c1ccncc1 (centres undefined) | – | – | – | -61 | – | –
CC1CCN(C(=O)Cn2c(=O)n(CCCCCC(=O)NCc3ccccc3Cl)c(=O)c3sccc32)CC1 | · | · | ? | – | ? | ?
SMILES | HCV inhibitor | FBPA Giardia inh | LASV entry inh | HCMV inh | Marburg entry inh | FMDV antiviral
COc1ccccc1-c1ccnc(-n2ncc(C(=O)NCC3(N4CCOCC4)CCCC3)c2C)n1 | · | · | · | · | · | –
OC1(c2ccccc2)CCN(Cc2ccccc2)C2CCCCC21 (centres undefined) | – | – | ? | – | 8.9µM | –
CC(C)CN(CC(C)C)S(=O)(=O)c1ccc(C(=O)Nc2sc3c(c2C(N)=O)CC(C)(C)NC3(C)C)cc1 | · | · | – | -97.1 | · | –
O=C(COC(=O)c1c2ccccc2cc2ccccc12)NCC(F)(F)F | 11µM | – | – | – | – | –
CN(C)S(=O)(=O)c1ccc(Cl)c(NC(=O)CN2CCN(Cc3ccc4c(c3)OCO4)CC2)c1 | ? | – | · | -60.4 | · | ?
CCOC(=O)c1sc(SC)c2c1CCC/C2=N/OC | ? | – | – | – | – | –
O=C(c1ccncc1)N1CCC[C@@]2(CCN(c3cccc(-c4ccccc4)c3)C2)C1 | · | – | · | · | · | –
COC(=O)C1=NNC(C(=O)c2ccco2)C1c1ccc(OC)cc1 (centres undefined) | – | – | · | -64 | · | –
O=C1NC(c2ccccn2)Nc2sc3c(c21)CCC3 (centres undefined) | – | ? | – | -103.4 | – | –
O=C(NNC(=O)c1ccccc1Cl)c1ccc2c(=O)n3c(nc2c1)CCC3 | – | · | · | – | · | –
Cc1cc(C)c(NC(=O)Cn2nc3c(cc2=O)CCCC3)c(C)c1 | · | · | – | – | · | –
CCOc1ccc(CCNC(=O)c2ccc(-n3c(C)cc4c3CCCC4)cc2)cc1OCC | · | · | ? | -85.1 | · | –
CCO[C@H]1OC(C(=O)N2CCN(C)CC2)=C[C@@H](C(C)(C)C)[C@@H]1CCCO | ? | – | · | – | · | –
O=C(Nc1nc(-c2cccs2)cs1)c1cccc(S(=O)(=O)N2CCCCC2)c1 | 11µM | – | – | – | ? | –
COC(=O)[C@@H]1[C@@H](CO)[C@@H]2Cn3c(ccc(Br)c3=O)[C@H]1N2C(=O)Cc1ccccn1 | · | · | · | – | · | ·
O=C(Nc1cccc(Cl)c1Cl)C1CC(=O)N(c2ccc(Br)cc2)C1 (centres undefined) | ? | – | – | -92 | ? | ?
CCNc1ncc2nc(-c3cc(F)cc(F)c3)c(=O)n(C3CC3)c2n1 | · | – | · | · | · | –
